Laboratory results as given in article PMC7862700, “An all-to-all approach to the identification of sequence-specific readers for epigenetic DNA modifications on cytosine”.

Tests used:
Experiment in all cases: DAPPL (digital affinity profiling via proximity ligation, sequencing); 10 mM Tris-HCl pH 7.5, 50 mM NaCl, 1 mM DTT, 4% glycerol, room temperature, 30 min; GST-TFs on glutathione beads, 16-mer random dsDNA library, 0.1% formaldehyde crosslink after washing; high values mean tight binding
[1] = target: T1, FEV (Homo sapiens, UniProt Q99581 1-238); settings: protein: recombinant; tags: N-terminal GST; dsDNA, one strand shown
T1 sequence: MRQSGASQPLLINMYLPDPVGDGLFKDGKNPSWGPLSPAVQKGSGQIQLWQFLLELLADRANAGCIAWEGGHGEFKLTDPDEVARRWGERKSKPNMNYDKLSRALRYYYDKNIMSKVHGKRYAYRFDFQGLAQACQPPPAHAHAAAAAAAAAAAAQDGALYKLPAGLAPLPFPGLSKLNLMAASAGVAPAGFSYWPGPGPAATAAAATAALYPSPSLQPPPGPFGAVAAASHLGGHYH
Procedure, shortened: (§1)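 Pools of DNA-barcoded human transcription factors, expressed in yeast as GST fusions on glutathione beads and combined with a tag-only sample, were incubated with 200 nmole of a 16-mer random double-stranded DNA library. Incubation took 30 min at room temperature in Tris/NaCl/DTT/glycerol buffer and was followed by washing, 0.1% formaldehyde crosslinking, proximity ligation (BsaI/T4 ligase, 1 h, 37 °C), PCR amplification and sequencing on an Illumina NextSeq500. Binding signal is the ratio of a hexamer's read frequency for a factor to its frequency for the tag-only sample.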

[2] = target: ETV5 (Homo sapiens, UniProt P41161 1-510); settings: protein: recombinant; tags: N-terminal GST; dsDNA, one strand shown
Chain of ETV5 (P41161 whole entry): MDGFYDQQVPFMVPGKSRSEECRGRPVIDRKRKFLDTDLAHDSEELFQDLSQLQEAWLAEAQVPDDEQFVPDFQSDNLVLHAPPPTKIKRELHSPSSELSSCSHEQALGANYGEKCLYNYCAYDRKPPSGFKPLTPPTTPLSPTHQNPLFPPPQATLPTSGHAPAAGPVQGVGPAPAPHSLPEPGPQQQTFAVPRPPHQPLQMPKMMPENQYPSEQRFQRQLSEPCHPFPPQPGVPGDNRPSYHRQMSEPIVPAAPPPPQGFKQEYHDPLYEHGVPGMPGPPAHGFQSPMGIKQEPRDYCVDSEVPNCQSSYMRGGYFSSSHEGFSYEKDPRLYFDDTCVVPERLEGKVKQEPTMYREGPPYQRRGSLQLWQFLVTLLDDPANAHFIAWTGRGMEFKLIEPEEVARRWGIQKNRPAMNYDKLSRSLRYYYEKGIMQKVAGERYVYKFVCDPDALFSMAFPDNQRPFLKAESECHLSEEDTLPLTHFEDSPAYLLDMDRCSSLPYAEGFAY
Procedure, shortened: as §1

[3] = target: HSF1 (Homo sapiens, UniProt Q00613 1-529); settings: protein: recombinant; tags: N-terminal GST; chain copies: 3; dsDNA, one strand shown
Chain of HSF1 (Q00613 whole entry): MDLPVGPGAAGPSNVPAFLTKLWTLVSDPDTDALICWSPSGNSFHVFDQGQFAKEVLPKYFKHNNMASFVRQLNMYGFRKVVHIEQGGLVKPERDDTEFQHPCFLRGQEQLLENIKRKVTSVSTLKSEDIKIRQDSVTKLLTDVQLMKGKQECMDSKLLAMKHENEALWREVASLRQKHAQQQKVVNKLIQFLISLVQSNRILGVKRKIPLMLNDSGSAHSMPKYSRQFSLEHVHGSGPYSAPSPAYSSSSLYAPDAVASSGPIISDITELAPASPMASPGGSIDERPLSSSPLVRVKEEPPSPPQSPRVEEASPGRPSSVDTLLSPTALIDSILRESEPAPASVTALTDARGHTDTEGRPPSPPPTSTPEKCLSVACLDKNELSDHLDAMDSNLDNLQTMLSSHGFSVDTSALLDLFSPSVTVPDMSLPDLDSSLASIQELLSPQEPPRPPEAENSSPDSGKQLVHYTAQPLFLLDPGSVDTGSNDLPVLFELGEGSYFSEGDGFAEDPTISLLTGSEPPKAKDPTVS
Procedure, shortened: as §1

[4] = target: T2, SPIC (Homo sapiens, UniProt Q8N5J4 1-248); settings: protein: recombinant; tags: N-terminal GST; dsDNA, one strand shown
T2 sequence: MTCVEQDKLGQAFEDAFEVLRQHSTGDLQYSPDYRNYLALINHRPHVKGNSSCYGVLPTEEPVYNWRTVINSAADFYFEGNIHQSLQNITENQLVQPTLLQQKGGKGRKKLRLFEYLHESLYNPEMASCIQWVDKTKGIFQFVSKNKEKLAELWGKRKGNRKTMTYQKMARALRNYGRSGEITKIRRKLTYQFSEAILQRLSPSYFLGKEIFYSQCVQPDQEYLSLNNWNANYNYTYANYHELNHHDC
Procedure, shortened: as §1

[5] = target: ELF4 (Homo sapiens, UniProt Q99607 1-663); settings: protein: recombinant; tags: N-terminal GST; dsDNA, one strand shown
Chain of ELF4 (Q99607 whole entry): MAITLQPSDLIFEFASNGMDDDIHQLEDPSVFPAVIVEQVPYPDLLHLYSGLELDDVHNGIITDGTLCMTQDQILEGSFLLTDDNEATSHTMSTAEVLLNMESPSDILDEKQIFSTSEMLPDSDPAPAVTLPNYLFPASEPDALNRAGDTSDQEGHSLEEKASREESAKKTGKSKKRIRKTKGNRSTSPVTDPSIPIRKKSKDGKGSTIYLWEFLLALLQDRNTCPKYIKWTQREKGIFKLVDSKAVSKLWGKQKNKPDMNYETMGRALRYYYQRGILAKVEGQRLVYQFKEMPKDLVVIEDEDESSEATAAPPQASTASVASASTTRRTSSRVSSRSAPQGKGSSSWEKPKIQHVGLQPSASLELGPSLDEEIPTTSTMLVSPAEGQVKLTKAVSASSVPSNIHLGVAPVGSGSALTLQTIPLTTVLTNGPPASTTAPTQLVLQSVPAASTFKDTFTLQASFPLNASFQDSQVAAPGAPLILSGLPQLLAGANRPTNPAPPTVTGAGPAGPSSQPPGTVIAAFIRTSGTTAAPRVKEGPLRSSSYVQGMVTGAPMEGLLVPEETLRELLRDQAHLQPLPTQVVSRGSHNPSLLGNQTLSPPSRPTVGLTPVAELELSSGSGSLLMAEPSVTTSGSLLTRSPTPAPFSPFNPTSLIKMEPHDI
Procedure, shortened: as §1

[6] = target: T3, ELK4 (Homo sapiens, UniProt P28324-2 1-405); settings: protein: recombinant; tags: N-terminal GST; dsDNA, one strand shown
T3 sequence: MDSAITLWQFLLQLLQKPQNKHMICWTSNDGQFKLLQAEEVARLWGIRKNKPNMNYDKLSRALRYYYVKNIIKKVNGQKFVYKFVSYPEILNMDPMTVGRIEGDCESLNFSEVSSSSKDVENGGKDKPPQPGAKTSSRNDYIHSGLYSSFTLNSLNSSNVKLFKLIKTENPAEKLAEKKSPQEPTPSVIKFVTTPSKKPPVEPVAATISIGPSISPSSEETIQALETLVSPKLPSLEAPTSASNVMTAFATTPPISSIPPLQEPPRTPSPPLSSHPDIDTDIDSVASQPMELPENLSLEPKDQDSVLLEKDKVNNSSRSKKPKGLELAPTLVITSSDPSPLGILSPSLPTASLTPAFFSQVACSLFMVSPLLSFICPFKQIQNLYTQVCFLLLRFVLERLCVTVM
Procedure, shortened: as §1

[7] = target: T4, ETV2 (Homo sapiens, UniProt O00321 1-342); settings: protein: recombinant; tags: N-terminal GST; dsDNA, one strand shown
T4 sequence: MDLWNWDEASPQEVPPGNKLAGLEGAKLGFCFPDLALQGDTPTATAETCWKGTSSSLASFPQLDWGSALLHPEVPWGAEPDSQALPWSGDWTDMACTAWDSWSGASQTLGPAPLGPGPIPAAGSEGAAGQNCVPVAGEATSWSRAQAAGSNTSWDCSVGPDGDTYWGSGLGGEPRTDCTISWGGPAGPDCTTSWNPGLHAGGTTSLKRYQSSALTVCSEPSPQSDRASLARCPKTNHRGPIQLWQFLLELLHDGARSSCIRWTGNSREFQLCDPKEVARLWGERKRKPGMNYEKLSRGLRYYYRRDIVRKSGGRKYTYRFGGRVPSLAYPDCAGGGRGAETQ
Procedure, shortened: as §1

[8] = target: T5, ELF3 (Homo sapiens, UniProt P78545 1-371); settings: protein: recombinant; tags: N-terminal GST; dsDNA, one strand shown
T5 sequence: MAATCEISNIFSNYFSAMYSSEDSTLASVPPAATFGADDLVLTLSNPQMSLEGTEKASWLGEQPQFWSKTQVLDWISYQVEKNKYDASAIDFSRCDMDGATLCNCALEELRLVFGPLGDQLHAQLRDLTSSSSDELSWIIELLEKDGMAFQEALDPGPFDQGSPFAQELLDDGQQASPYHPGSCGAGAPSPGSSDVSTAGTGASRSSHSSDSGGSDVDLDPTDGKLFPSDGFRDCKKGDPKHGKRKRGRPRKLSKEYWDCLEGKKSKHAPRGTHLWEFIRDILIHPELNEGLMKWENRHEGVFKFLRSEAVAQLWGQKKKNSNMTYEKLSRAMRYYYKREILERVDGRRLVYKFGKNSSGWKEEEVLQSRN
Procedure, shortened: as §1

[9] = target: CRX (Homo sapiens, UniProt O43186 1-299); settings: protein: recombinant; tags: N-terminal GST; dsDNA, one strand shown
Chain of CRX (O43186 whole entry): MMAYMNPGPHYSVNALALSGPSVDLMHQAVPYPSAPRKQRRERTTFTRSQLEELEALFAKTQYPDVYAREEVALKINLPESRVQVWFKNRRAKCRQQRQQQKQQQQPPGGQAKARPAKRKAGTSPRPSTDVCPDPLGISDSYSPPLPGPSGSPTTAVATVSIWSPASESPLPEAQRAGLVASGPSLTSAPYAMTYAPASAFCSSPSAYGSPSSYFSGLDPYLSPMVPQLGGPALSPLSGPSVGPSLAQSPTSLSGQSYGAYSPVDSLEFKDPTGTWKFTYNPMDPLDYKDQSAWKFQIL
Procedure, shortened: as §1

[10] = target: ETV1 (Homo sapiens, UniProt P50549 1-477); settings: protein: recombinant; tags: N-terminal GST; dsDNA, one strand shown
Chain of ETV1 (P50549 whole entry): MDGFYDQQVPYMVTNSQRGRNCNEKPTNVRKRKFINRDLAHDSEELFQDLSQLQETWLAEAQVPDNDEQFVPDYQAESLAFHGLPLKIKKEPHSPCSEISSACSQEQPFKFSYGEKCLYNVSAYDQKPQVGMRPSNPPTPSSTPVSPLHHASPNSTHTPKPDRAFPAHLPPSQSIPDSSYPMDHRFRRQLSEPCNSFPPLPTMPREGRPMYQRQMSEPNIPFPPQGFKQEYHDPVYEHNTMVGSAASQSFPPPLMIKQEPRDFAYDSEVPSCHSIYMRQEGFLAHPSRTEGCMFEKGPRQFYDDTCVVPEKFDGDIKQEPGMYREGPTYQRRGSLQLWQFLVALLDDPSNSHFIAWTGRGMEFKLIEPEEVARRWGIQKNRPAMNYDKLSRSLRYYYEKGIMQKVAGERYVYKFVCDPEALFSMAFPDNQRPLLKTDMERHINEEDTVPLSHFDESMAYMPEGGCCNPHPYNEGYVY
Procedure, shortened: as §1

TTGTGT
binding signal [1]: 1.15 fold enrichment (6-mer frequency, TF over GST control)
binding signal [2]: 1.14 fold enrichment (6-mer frequency, TF over GST control)
binding signal [3]: 1.05 fold enrichment (6-mer frequency, TF over GST control)
binding signal [4]: 1.04 fold enrichment (6-mer frequency, TF over GST control)
binding signal [5]: 1.2 fold enrichment (6-mer frequency, TF over GST control)
binding signal [6]: 1.28 fold enrichment (6-mer frequency, TF over GST control)
binding signal [7]: 1.29 fold enrichment (6-mer frequency, TF over GST control)
binding signal [8]: 1.14 fold enrichment (6-mer frequency, TF over GST control)
binding signal [9]: 1.12 fold enrichment (6-mer frequency, TF over GST control)
binding signal [10]: 1.09 fold enrichment (6-mer frequency, TF over GST control)

AAGTTA
binding signal [1]: 1.15 fold enrichment (6-mer frequency, TF over GST control)
binding signal [2]: 1.26 fold enrichment (6-mer frequency, TF over GST control)
binding signal [3]: 1.09 fold enrichment (6-mer frequency, TF over GST control)
binding signal [4]: 1.27 fold enrichment (6-mer frequency, TF over GST control)
binding signal [5]: 1.28 fold enrichment (6-mer frequency, TF over GST control)
binding signal [6]: 1.19 fold enrichment (6-mer frequency, TF over GST control)
binding signal [7]: 1.27 fold enrichment (6-mer frequency, TF over GST control)
binding signal [8]: 1.15 fold enrichment (6-mer frequency, TF over GST control)
binding signal [9]: 1.26 fold enrichment (6-mer frequency, TF over GST control)
binding signal [10]: 1.23 fold enrichment (6-mer frequency, TF over GST control)

TAACAA
binding signal [1]: 1.18 fold enrichment (6-mer frequency, TF over GST control)
binding signal [2]: 1.12 fold enrichment (6-mer frequency, TF over GST control)
binding signal [3]: 1.25 fold enrichment (6-mer frequency, TF over GST control)
binding signal [4]: 1.12 fold enrichment (6-mer frequency, TF over GST control)
binding signal [5]: 1.19 fold enrichment (6-mer frequency, TF over GST control)
binding signal [6]: 1.15 fold enrichment (6-mer frequency, TF over GST control)
binding signal [7]: 1.26 fold enrichment (6-mer frequency, TF over GST control)
binding signal [8]: 1.28 fold enrichment (6-mer frequency, TF over GST control)
binding signal [9]: 1.48 fold enrichment (6-mer frequency, TF over GST control)
binding signal [10]: 1.2 fold enrichment (6-mer frequency, TF over GST control)

TCGTTT
binding signal [1]: 1.14 fold enrichment (6-mer frequency, TF over GST control)
binding signal [2]: 1.09 fold enrichment (6-mer frequency, TF over GST control)
binding signal [3]: 1.02 fold enrichment (6-mer frequency, TF over GST control)
binding signal [4]: 1.15 fold enrichment (6-mer frequency, TF over GST control)
binding signal [5]: 1.17 fold enrichment (6-mer frequency, TF over GST control)
binding signal [6]: 1.24 fold enrichment (6-mer frequency, TF over GST control)
binding signal [7]: 1.3 fold enrichment (6-mer frequency, TF over GST control)
binding signal [8]: 1.27 fold enrichment (6-mer frequency, TF over GST control)
binding signal [9]: 1.08 fold enrichment (6-mer frequency, TF over GST control)
binding signal [10]: 1.18 fold enrichment (6-mer frequency, TF over GST control)

TGCTAA
binding signal [1]: 1.29 fold enrichment (6-mer frequency, TF over GST control)
binding signal [2]: 1.29 fold enrichment (6-mer frequency, TF over GST control)
binding signal [3]: 1.32 fold enrichment (6-mer frequency, TF over GST control)
binding signal [4]: 1.26 fold enrichment (6-mer frequency, TF over GST control)
binding signal [5]: 1.28 fold enrichment (6-mer frequency, TF over GST control)
binding signal [6]: 1.42 fold enrichment (6-mer frequency, TF over GST control)
binding signal [7]: 1.24 fold enrichment (6-mer frequency, TF over GST control)
binding signal [8]: 1.15 fold enrichment (6-mer frequency, TF over GST control)
binding signal [9]: 1.8 fold enrichment (6-mer frequency, TF over GST control)
binding signal [10]: 1.39 fold enrichment (6-mer frequency, TF over GST control)

CTAGCT
binding signal [1]: 1.29 fold enrichment (6-mer frequency, TF over GST control)
binding signal [2]: 1.31 fold enrichment (6-mer frequency, TF over GST control)
binding signal [3]: 1.53 fold enrichment (6-mer frequency, TF over GST control)
binding signal [4]: 1.59 fold enrichment (6-mer frequency, TF over GST control)
binding signal [5]: 1.29 fold enrichment (6-mer frequency, TF over GST control)
binding signal [6]: 1.35 fold enrichment (6-mer frequency, TF over GST control)
binding signal [7]: 1.31 fold enrichment (6-mer frequency, TF over GST control)
binding signal [8]: 1.07 fold enrichment (6-mer frequency, TF over GST control)
binding signal [9]: 1.31 fold enrichment (6-mer frequency, TF over GST control)
binding signal [10]: 1.24 fold enrichment (6-mer frequency, TF over GST control)

GTCTCA
binding signal [1]: 1.25 fold enrichment (6-mer frequency, TF over GST control)
binding signal [2]: 1.4 fold enrichment (6-mer frequency, TF over GST control)
binding signal [3]: 1.01 fold enrichment (6-mer frequency, TF over GST control)
binding signal [4]: 1.4 fold enrichment (6-mer frequency, TF over GST control)
binding signal [5]: 1.33 fold enrichment (6-mer frequency, TF over GST control)
binding signal [6]: 1.34 fold enrichment (6-mer frequency, TF over GST control)
binding signal [7]: 1.32 fold enrichment (6-mer frequency, TF over GST control)
binding signal [8]: 1.48 fold enrichment (6-mer frequency, TF over GST control)
binding signal [9]: 1.12 fold enrichment (6-mer frequency, TF over GST control)
binding signal [10]: 1.24 fold enrichment (6-mer frequency, TF over GST control)

AATACT
binding signal [1]: 1.21 fold enrichment (6-mer frequency, TF over GST control)
binding signal [2]: 1.27 fold enrichment (6-mer frequency, TF over GST control)
binding signal [3]: 1.34 fold enrichment (6-mer frequency, TF over GST control)
binding signal [4]: 1.25 fold enrichment (6-mer frequency, TF over GST control)
binding signal [5]: 1.16 fold enrichment (6-mer frequency, TF over GST control)
binding signal [6]: 1.24 fold enrichment (6-mer frequency, TF over GST control)
binding signal [7]: 1.36 fold enrichment (6-mer frequency, TF over GST control)
binding signal [8]: 1.26 fold enrichment (6-mer frequency, TF over GST control)
binding signal [9]: 1.47 fold enrichment (6-mer frequency, TF over GST control)
binding signal [10]: 1.26 fold enrichment (6-mer frequency, TF over GST control)
